Source: PubChem BioAssay AID1159580 (chemical genetic matrix, 2015)
Hit rate of the full screen: of about 5,500 compounds, about 2,000 (36%) were called active. About 18% were inconclusive and are not listed. No stated cut-off is given here; in the data, active means normalized growth mostly below about 0.91 (no sharp cut-off); inconclusive means no clear call, values can overlap the other calls; inactive means mostly above about 0.92. The list shows a part of the results.

Assay: chemical genetic growth profiling, strain panel (AID 1159580);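 further: tested at 20 µM; growth read once vehicle control cultures reached saturation at 30 °C; 1 = growth at the plate median or of vehicle wells; lower values mean less growth of the strain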
Conditions: growth OD

Measured: normalized growth

O=C(O)CNCP(=O)(O)O
inactive: S. cerevisiae deletion strains, locus YJR075W, strain HOC1, active compounds read low 1.01 | S. cerevisiae deletion strains, locus YKL009W, strain mrt4, active compounds read low 1.04 | S. cerevisiae deletion strains, locus YKL068W, active compounds read low 1.01 | S. cerevisiae deletion strains, locus YKL085W, strain MDH1 (second series), active compounds read low 1 | S. cerevisiae deletion strains, locus YKL085W, strain MDH1, active compounds read low 1 | S. cerevisiae deletion strains, locus YKL160W, strain elf1, active compounds read low 1.02 | S. cerevisiae deletion strains, locus YKL190W, strain CNB1, active compounds read low 1.01 | S. cerevisiae deletion strains, locus YKR001C, strain vps1, active compounds read low 1.02 | S. cerevisiae deletion strains, locus YKR026C, strain gcn3, active compounds read low 1.02 | S. cerevisiae deletion strains, locus YKR091W, strain srl3, active compounds read low 1.01 | S. cerevisiae deletion strains, locus YLL001W, strain dnm1, active compounds read low 1.02 | S. cerevisiae deletion strains, locus YLL026W, active compounds read low 1.01 | S. cerevisiae deletion strains, locus YLL041C, strain sdh2, active compounds read low 1.01 | S. cerevisiae deletion strains, locus YLR027C, strain aat2, active compounds read low 1.01 | S. cerevisiae deletion strains, locus YLR039C, strain RIC1, active compounds read low 1.03 | S. cerevisiae deletion strains, locus YLR058C, strain SHM2, active compounds read low 1.01 | S. cerevisiae deletion strains, locus YLR102C, strain apc9, active compounds read low 1.01 | S. cerevisiae deletion strains, locus YLR113W, strain HOG1, active compounds read low 1.02 | S. cerevisiae deletion strains, locus YLR221C, strain rsa3, active compounds read low 1.01 | S. cerevisiae deletion strains, locus YLR258W, strain gsy2, active compounds read low 1.02 | S. cerevisiae deletion strains, locus YLR262C, strain YPT6 (second series), active compounds read low 1.03 | S. cerevisiae deletion strains, locus YLR262C, strain YPT6, active compounds read low 1.03 | S. cerevisiae deletion strains, locus YLR268W, strain sec22, active compounds read low 1 | S. cerevisiae deletion strains, locus YLR320W, strain mms22, active compounds read low 1.03 | S. cerevisiae deletion strains, locus YLR330W, strain CHS5, active compounds read low 1.01 | S. cerevisiae deletion strains, locus YLR342W, strain FKS1 (second series), active compounds read low 1.03 | S. cerevisiae deletion strains, locus YLR342W, strain FKS1, active compounds read low 1.03 | S. cerevisiae deletion strains, locus YLR357W, strain rsc2, active compounds read low 1.03 | S. cerevisiae deletion strains, locus YLR370C, strain arc18, active compounds read low 1 | S. cerevisiae deletion strains, locus YLR371W, strain rom2, active compounds read low 1.01 | S. cerevisiae deletion strains, locus YLR384C, strain iki3, active compounds read low 0.993 | S. cerevisiae deletion strains, locus YLR418C, strain cdc73, active compounds read low 1.02 | S. cerevisiae deletion strains, locus YML016C, strain PPZ1, active compounds read low 1 | S. cerevisiae deletion strains, locus YML032C, strain rad52, active compounds read low 1.01 | S. cerevisiae deletion strains, locus YML120C, strain ndi1, active compounds read low 1.02 | S. cerevisiae deletion strains, locus YML124C, strain tub3, active compounds read low 1.01 | S. cerevisiae deletion strains, locus YMR058W, strain fet3, active compounds read low 1.02 | S. cerevisiae deletion strains, locus YMR078C, strain ctf18, active compounds read low 1.01 | S. cerevisiae deletion strains, locus YMR125W, strain sto1, active compounds read low 1.02 | S. cerevisiae deletion strains, locus YMR129W, active compounds read low 1.01 | S. cerevisiae deletion strains, locus YMR205C, strain PFK2, active compounds read low 1.05 | S. cerevisiae deletion strains, locus YMR223W, strain ubp8, active compounds read low 1.01 | S. cerevisiae deletion strains, locus YMR231W, strain pep5, active compounds read low 1 | S. cerevisiae deletion strains, locus YMR263W, strain SAP30, active compounds read low 1.01 | S. cerevisiae deletion strains, locus YMR307W, strain GAS1, active compounds read low 0.975 | S. cerevisiae deletion strains, locus YNL067W, strain RPL9B, active compounds read low 1.02 | S. cerevisiae deletion strains, locus YNL071W, strain lat1, active compounds read low 1.02 | S. cerevisiae deletion strains, locus YNL128W, strain TEP1, active compounds read low 1 | S. cerevisiae deletion strains, locus YNL153C, strain GIM3, active compounds read low 1 | S. cerevisiae deletion strains, locus YNL183C, strain NPR1, active compounds read low 0.917 | S. cerevisiae deletion strains, locus YNL209W, strain ssb2, active compounds read low 1.03 | S. cerevisiae deletion strains, locus YNL233W, strain BNI4, active compounds read low 1.02 | S. cerevisiae deletion strains, locus YNL248C, strain rpa49, active compounds read low 1.01 | S. cerevisiae deletion strains, locus YNL250W, strain rad50, active compounds read low 1 | S. cerevisiae deletion strains, locus YNL271C, strain bni1, active compounds read low 1.01 | S. cerevisiae deletion strains, locus YNL298W, strain CLA4, active compounds read low 1.02 | S. cerevisiae deletion strains, locus YNL307C, strain MCK1, active compounds read low 1.02 | S. cerevisiae deletion strains, locus YNL322C, strain KRE1 (second series), active compounds read low 1.02 | S. cerevisiae deletion strains, locus YNL322C, strain KRE1, active compounds read low 1 | S. cerevisiae deletion strains, locus YNR049C, strain mso1, active compounds read low 1.02 | S. cerevisiae deletion strains, locus YNR052C, strain pop2, active compounds read low 1.01 | S. cerevisiae deletion strains, locus YOL006C, strain TOP1, active compounds read low 1.05 | S. cerevisiae deletion strains, locus YOL012C, strain htz1 0.788 | S. cerevisiae deletion strains, locus YOL147C, strain pex11, active compounds read low 1.01 | S. cerevisiae deletion strains, locus YOR001W, strain rrp6, active compounds read low 1.01 | S. cerevisiae deletion strains, locus YOR061W, strain CKA2, active compounds read low 1 | S. cerevisiae deletion strains, locus YOR069W, strain VPS5, active compounds read low 1.01 | S. cerevisiae deletion strains, locus YOR070C, strain gyp1, active compounds read low 1.02 | S. cerevisiae deletion strains, locus YOR080W, strain dia2, active compounds read low 1.01 | S. cerevisiae deletion strains, locus YOR083W, strain WHI5, active compounds read low 1.01 | S. cerevisiae deletion strains, locus YOR106W, strain vam3, active compounds read low 1.02 | S. cerevisiae deletion strains, locus YOR136W, strain idh2, active compounds read low 1.02 | S. cerevisiae deletion strains, locus YOR144C, strain elg1, active compounds read low 1.02 | S. cerevisiae deletion strains, locus YOR184W, strain ser1, active compounds read low 1.02 | S. cerevisiae deletion strains, locus YOR231W, strain MKK1, active compounds read low 0.977 | S. cerevisiae deletion strains, locus YOR265W, strain rbl2, active compounds read low 1.01 | S. cerevisiae deletion strains, locus YOR270C, strain vph1, active compounds read low 1.03 | S. cerevisiae deletion strains, locus YOR290C, strain snf2, active compounds read low 1.02 | S. cerevisiae deletion strains, locus YOR316C, strain cot1, active compounds read low 1.01 | S. cerevisiae deletion strains, locus YPL051W, strain arl3, active compounds read low 1.02 | S. cerevisiae deletion strains, locus YPL055C, strain LGE1, active compounds read low 0.987 | S. cerevisiae deletion strains, locus YPL078C, strain atp4, active compounds read low 1.02 | S. cerevisiae deletion strains, locus YPL106C, strain sse1, active compounds read low 1.02 | S. cerevisiae deletion strains, locus YPL240C, strain hsp82, active compounds read low 1.02 | S. cerevisiae deletion strains, locus YPL241C, strain CIN2, active compounds read low 0.999 | S. cerevisiae deletion strains, locus YPL256C, strain CLN2, active compounds read low 0.962 | S. cerevisiae deletion strains, locus YPR119W, strain clb2, active compounds read low 1.01 | S. cerevisiae deletion strains, locus YPR141C, strain kar3, active compounds read low 1.02 | S. cerevisiae deletion strains, locus YPR163C, strain tif3, active compounds read low 1.01 | S. cerevisiae deletion strains, locus YPR167C, strain met16, active compounds read low 1.02 | S. cerevisiae deletion strains, strain wtn01, active compounds read low 1.01 | S. cerevisiae strains, strain wild type, active compounds read low 0.997
